The record followed here is PubChem BioAssay AID1345082 (National Center for Advancing Translational Sciences (NCATS), 2018).

Among all 94,000 compounds or so, about 4,000 (4.3%) were called active. A call without a number means that no potency is given here. Not shown: some 29% with an inconclusive outcome. Calls follow the shape of the dose curve; as a rule, active = well fitted inhibition curve with a large enough effect; inconclusive = small, poorly fitted or top-dose-only effect; inactive = no such curve, though single readings can be large or run the other way. Many of the other results were omitted from the sample, so actives are more common in it than they were.
Potency is read from the fitted curve at half-maximal effect.

This assay is described as follows: Cytotoxic Profiling in NIH 3T3 Cell Line of Diverse Libraries Using Quantitative High-Throughput Screening. Also: nearly all actives have a fitted effect of over 55% in size. Conditions: NIH 3T3 viability, CellTiter-Glo ATP luminescence, 48-72 h; series mostly up to 96.7 µM. The essentials: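 First NIH 3T3 cells are plated at 400 cells/well; next compound is pinned in; then plates incubate 48 or 72 hr at 37 °C; finally CellTiter-Glo is added and luminescence read after 10 min.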
(ATP-based viability assays read luminescence as a measure of living cells.)
Take `O=C(Nc1cc(F)ccc1F)N1CCC(Oc2ncccc2C(=O)N2CCCCC2)C1` (centres undefined): the Potency result was “inactive”.
Then `CCc1nnc([C@@H]2CC(F)(F)CN2C(=O)c2cc(C)oc2C)o1`, with “inactive”; and `O=C1CC2(CCN(C(=O)C3CCN(C(=O)Cc4ccc(F)cc4)CC3)CC2)Oc2ccccc2N1`, with “inactive”; and `CCN1CCc2[nH]cnc2C12CCN(C(=O)C1CCc3ccccc3C1)CC2` (centres undefined), with “inactive”.
On to `CC(C)(C)CC(=O)NC1CCN(c2cnn(CC3CC3)c(=O)c2)CC1`, for which the Potency result was “inactive”.
Then `O=C(CC1CC1)N1C[C@H]2OC(=O)N(CCc3cccc(Cl)c3)[C@H]2C1`, with “inactive”.
Regarding `Cc1ccc(CN2CCOC[C@H]2c2ncc(-c3cccc(F)c3)[nH]2)cc1`, the Potency is 79.4 µM (active).
Under `COc1ccc(CNC(=O)c2cccc3c2CCN3C(=O)c2ccc(F)cc2)cc1OC` stands 39.8 µM (active).
Regarding `CN(C)CCNC(=O)c1nc2nc(-c3ccccc3)c(-c3cccc(F)c3)cc2n1C`, the Potency was 25.1 µM (active).
Under `CC(=O)N1CCC(NC[C@H]2O[C@H](Cc3cc(-c4cccc(O)c4)on3)CC[C@@H]2O)CC1` stands “inactive”; under `O=C(c1ccc(Cl)cc1)N1CCCN(CCn2nc3n(c2=O)CCCC3)CC1`, “inactive”.
For the compound `CCn1cc(C(=O)N2CC(COC)C3(CCNCC3)C2)cn1` (centres undefined), the Potency entry was “inactive”.
Under `CSCCNC(=O)c1cc(-c2ccc(Cl)nc2)nc2c1cnn2C` stands “inactive”.
With `Cc1nc(C(=O)N2CC[C@H](NS(=O)(=O)c3cccs3)C[C@H]2C(=O)N[C@H](Cc2c[nH]c3ccccc23)C(N)=O)cs1`, the Potency entry is “inactive”.
In the case of `Cc1ccc2c(n1)N(C)[C@H](CO)CCN(Cc1ccccc1C)C2`, the Potency result was “inactive”.
Consider `CC(=O)NCCC(=O)N1Cc2ccccc2CC2(CCCCN2CC2CCNC2)C1` (centres undefined), for which the Potency result is “inactive”.
Under `Cc1nc(C(C)C)ncc1C(=O)N1CCN(C)C2(CCNC(=O)CC2)C1` (centres undefined) stands “inactive”.
Then `CNC(=O)c1cc(C2CC2)nc2onc(C3CCCN(C(=O)OC)C3)c12` (centres undefined), with “inactive”.
Under `COCCN1CCCN(C(=O)c2ccccc2Cl)c2ccccc21` stands “inactive”.
As to `CC(CO)Nc1ncnc2c1CN(C1CCCNCC1)C(=O)CN2C` (centres undefined), the Potency entry is “inactive”.
As for `O=C1Nc2ccc(-c3ccsc3)cc2C(=O)N2CC[C@H](NS(=O)(=O)c3cccs3)[C@@H]12`, the Potency entry was “inactive”.
In the case of `CC(=O)Nc1ccc(C2(C(=O)NCCCN3CCOCC3)CCCCC2)cc1`, the Potency result is “inactive”.
`COC(=O)CNC(=O)C1CCN(Cc2ccccc2-c2ccccc2F)CC1`: the Potency entry is “inactive”.
Under `CCn1nc(C)cc1C(=O)N[C@H]1[C@H](O)[C@H](O)C[C@@H]1c1cccnc1` stands “inactive”; under `CC1=C[C@@H](CNC(C)C)[C@H](C(C)C)C[C@H]1Cc1nnc(-c2ccc(N(C)C)cc2)o1`, 31.6 µM (active); under `C1CCC(COCCc2noc(C3CNC3)n2)C1`, 7.94 µM (active).
For the compound `CC(C)Nc1ncc(C(=O)NC2CCCN(CCc3ccccc3)C2)cn1` (centres undefined), the Potency result is “inactive”.
For `COc1ccc(NC(=O)CC2CCOCC2)cc1`, the Potency result is “inactive”.
Take `COCCNC(=O)[C@@H]1C[C@H](Oc2cccnc2)CN1C(=O)c1nccn1C`: the Potency entry was “inactive”.
`CC(C)CCN1C(=O)CC[C@]2(C(=O)N3CCN(C)CC3)CCCC[C@@H]12`: the Potency entry is “inactive”.
Then `Cn1nc2n(c1=O)CCN(S(=O)(=O)c1ccc(C#N)cc1)CC2`, with “inactive”; and `CCC(CC)C(=O)NC1CCN(c2cnn(CCOC)c(=O)c2)CC1`, with “inactive”; and `O=C(c1ccccc1)N1CCCCC1c1nc(C2CC2)n[nH]1` (centres undefined), with “inactive”.
Then `O=C(N[C@H]1CCOC[C@H]1C1CCOCC1)c1scc2c1OCCO2`, with “inactive”; and `Cc1noc([C@@H]2CN(S(=O)(=O)c3cccs3)C[C@H]2C(N)=O)n1`, with “inactive”; and `O=C(NC1CCCC1)N1CCC(c2noc(-c3ccccc3)n2)C1` (centres undefined), with 39.8 µM (active).
Then `Cn1ncc2c(C(=O)NCC(F)(F)F)cc(-c3ccccc3F)nc21`, with “inactive”.
For the compound `Cc1ccc(CN2CCNC(=O)C2CC(=O)NC2(CO)CCCC2)cc1` (centres undefined), the Potency result was “inactive”.
For `O=c1c2c(n(Cc3ccccc3)n1-c1ccccc1)CN(Cc1ccn[nH]1)CC2`, the Potency is 89.1 µM (active).
Then `COCCc1noc(C2Cc3ccccc3N2C(=O)NCc2ccco2)n1` (centres undefined), with “inactive”.
Under `Cn1ncc2c(C(=O)NCC#N)cc(-c3cccc(C(F)(F)F)c3)nc21` stands “inactive”.
For `O=C(NC1CCCCC1)N1CCCC(Cn2c(C3CC3)nc3cccnc32)C1` (centres undefined), the Potency entry is “inactive”.
In the case of `Fc1cccc(-c2ncc[nH]2)c1`, the Potency entry is “inactive”.
Under `Cn1cnc(S(=O)(=O)N2CCC(c3noc(-c4ccccc4)n3)C2)c1` (centres undefined) stands “inactive”.
Under `Cc1cc(N)n(CC(=O)N[C@@H]2COCC[C@@H]2OCc2c(C)noc2C)n1` stands “inactive”; under `COCc1cc(=O)n(CC(=O)NCc2ccc(C)cc2)c(N2CCOCC2)n1`, “inactive”; under `COc1ccc(-c2cc(C(=O)NCC#N)c3cnn(C)c3n2)cc1`, 15.8 µM (active).
`CN(CC#N)C(=O)[C@H]1CN(Cc2ccccc2)C[C@H]1C(=O)O`: the Potency result was “inactive”.
In the case of `O=C(c1ccc(C(F)(F)F)cc1)N1CCCC2(CC(c3ccccn3)=NO2)C1` (centres undefined), the Potency result is “inactive”.
For the compound `Cc1noc(C)c1[S+](=O)([O-])NC1CCN(Cc2cccc(-c3ccc(F)c(F)c3)c2)CC1`, the Potency is 14.1 µM (active).
On to `c1cncc(-c2noc(C3CCCN(Cc4cc5n(n4)CCNC5)C3)n2)c1` (centres undefined), for which the Potency entry is “inactive”.
Under `COCCNc1ncc(C(=O)O)c(C)n1` stands “inactive”; under `COc1cccc(CN2CCN(C(=O)c3cnc4ccccn4c3=O)CC2=O)c1`, “inactive”.
On to `CC1(CNc2ccccc2)COc2ccc(C(=O)NCc3cccc(F)c3)cc2N1` (centres undefined), for which the Potency was 39.8 µM (active).
Under `COc1ccc(-c2cccc(C(=O)NCc3cccc(Cl)c3)c2)nn1` stands 35.5 µM (active); under `Cc1ccc(-c2cccc(CN3CCCC(NC(=O)c4ccc(C(F)(F)F)cc4)C3)c2)cc1Cl` (centres undefined), “inactive”; under `COc1ccc(C(=O)Nc2cccc(-c3nnc4n3CCCC4)c2)cc1`, “inactive”.
Under `O=C(c1nc2sccn2c1CN1CCCC(CO)C1)N1CCCCC1` (centres undefined) stands “inactive”; under `Cc1noc(C)c1CC(=O)N1CCC(c2n[nH]c(=O)n2Cc2ccc(F)cc2)CC1`, “inactive”; under `O=C(CN1CCCC1=O)NCC1Cn2cccc2C(=O)N1Cc1ccccc1` (centres undefined), “inactive”.
Under `CCn1cc(CN2CCCCCNC(=O)[C@@H]3CCC[C@@H]32)cn1` stands “inactive”; under `CNC(=O)c1cn2c(n1)CN(C(C)=O)CC2`, “inactive”; under `CNC(=O)[C@H]1C[C@H](Oc2ccccc2)CN1C(=O)c1cc(-c2ccccc2)n[nH]1`, “inactive”.
Regarding `COc1ccc(CN2C(=O)CO[C@H]3CN(C(=O)C4CC4)C[C@H]32)cc1`, the Potency entry is “inactive”.
Under `O=C(NCC1CCOCC1)C1COc2ccccc2O1` (centres undefined) stands “inactive”; under `CCc1cc(=O)n(CC(=O)Nc2cccc(C(C)=O)c2)c(-c2ccccc2)n1`, 35.5 µM (active); under `COc1cccc(NC(=O)c2c(OC)cc(=O)n3c2CCCC3)c1`, “inactive”.
Then `COc1ccc(C(=O)N2CCC(N3C[C@H](O)C[C@H]3C(=O)NC3CCCCC3)CC2)cn1`, with “inactive”.
For the compound `Cc1[nH]ncc1CNC(=O)C1CCN(c2cnn(CC3CC3)c(=O)c2)C1` (centres undefined), the Potency entry was “inactive”.
With `Cc1cc(CNC(=O)C2CCCN(C3CCN(CCc4ccccc4)CC3)C2)on1` (centres undefined), the Potency entry is “inactive”.
On to `COc1ccc(-n2nc(-c3ccccc3)n(CC(=O)N(C)CC(C)C)c2=O)cc1`, for which the Potency was 79.4 µM (active).
Turning to `Cc1ccc(OCc2nc(C3CCN(C(=O)c4c5c(nc6ccccc46)CCCC5)CC3)no2)cc1`, the Potency entry was “inactive”.
Under `CC(C)NC(=O)C(C)[C@@H]1CC[C@@]2(C)CC[C@H](N[S+](C)(=O)[O-])[C@@H](C)[C@@H]2[C@H]1O` (some centres undefined) stands “inactive”; under `O=[S+]([O-])(c1ccccc1)N1CCCC2(CC(c3ccccn3)=NO2)C1` (centres undefined), “inactive”; under `CN(C)C(=O)C1CN(C(=O)C2CCCC2)CC12CCOCC2` (centres undefined), “inactive”.
Then `O=C1C(N2CCN(S(=O)(=O)c3ccccc3)CC2)CCN1CCc1ccccc1` (centres undefined), with “inactive”; and `Cc1oc2c(c1C(=O)NCCN1CCCC1)CN(Cc1ccc(F)cc1)CC2`, with “inactive”; and `CCn1cc(S(=O)(=O)N2CC[C@H](CNC(C)=O)[C@H](N(C)C)C2)cn1`, with “inactive”.
Then `COc1ccc(NC(=O)N2CCCC(Cc3noc(-c4ccccc4)n3)C2)cc1` (centres undefined), with 35.5 µM (active); and `COc1cc(F)ccc1-c1ccnc2nc(C(C)C)nn12`, with “inactive”; and `CN1CCCN(C(=O)c2ccoc2)c2ccccc21`, with “inactive”.
Regarding `O=C(NCCC1COc2ccccc2O1)c1ccc(N2CCCOCC2)nc1` (centres undefined), the Potency result is “inactive”.
Then `CC1=C[C@@H](CN(C)CCc2ccccn2)[C@H](C(C)C)C[C@H]1Cc1nnc(-c2ccccc2F)o1`, with 35.5 µM (active).
Under `Cc1nc(N2CCC(NCCNc3ccncc3C)CC2)c2ccsc2n1` stands 44.7 µM (active); under `COc1cccc(CC(=O)N2CCC(N3C(=O)CCC3C(=O)NCc3ccccc3)CC2)c1` (centres undefined), “inactive”; under `O=C(c1ccc(F)cc1)N1CCC[C@H]1c1nc(-c2ccccc2Cl)no1`, “inactive”.
Under `CC1=C[C@@H](CN2CCOCC2)[C@H](C(C)C)C[C@H]1Cc1nnc(-c2ccc([N+](=O)[O-])cc2)o1` stands 35.5 µM (active); under `COCC(=O)N[C@@H](Cn1ccc(=O)[nH]c1=O)C(=O)O`, “inactive”; under `OC[C@@H]1O[C@H](CNC2CCOCC2)[C@H](N2CCc3ccccc3C2)[C@@H]1O`, “inactive”.
Regarding `COc1ccc(CN2C(=O)CO[C@H]3CN(Cc4cccnc4)C[C@H]32)cc1`, the Potency result is “inactive”.
Regarding `Cc1noc2c(N3CC[S+](=O)([O-])CC3)cc(-c3ccc(Cl)cc3)nc12`, the Potency was 10 µM (active).
With `COc1ccccc1-c1onc(C)c1C(=O)NCc1ccc(Cl)cc1`, the Potency entry is “inactive”.
Consider `Cc1noc(C)c1S(=O)(=O)NCC1Cn2cccc2C(=O)N1C` (centres undefined), for which the Potency entry is “inactive”.
`CCc1cc(C(=O)N2CCC(Oc3ccccc3)(C(=O)O)CC2)cs1`: the Potency entry was “inactive”.
Then `O=C(c1ccccc1F)N1CCCC2(C1)C(=NC1CCCCC1)NC(=O)N2c1cc(F)cc(F)c1` (centres undefined), with “inactive”; and `COc1ccc(C(=O)NCc2nnc3cc(-c4nc(C)no4)ccn23)cc1`, with “inactive”; and `COCCOc1cc(=O)n2c(c1C(=O)NCc1ccccc1)CCOCC2`, with “inactive”.
With `COc1cc(CCC(=O)N2C[C@@H](C(N)=O)[C@H](c3n[nH]c(C)n3)C2)on1`, the Potency result is “inactive”.
Under `CC(C)(C)CC(=O)Nc1ccc2c(N3CCOCC3)ncnc2c1` stands “inactive”; under `CCCNC(=O)N1CCC(Cn2c(C)cnc2-c2cccnc2)CC1`, “inactive”.
Consider `CCn1ccc(C(=O)N2C[C@@H]3CCCN4CCC[C@@H]([C@H]34)[C@H]2CCCC(=O)Nc2ccccc2)n1`, for which the Potency entry was “inactive”.
For the compound `O=C(Cc1ccc(F)cc1)NC1CCN(c2cc(-c3ccc(Cl)cc3)[nH]n2)CC1`, the Potency entry is “inactive”.
Then `O=C(NCc1ccc2c(c1)OCO2)C1CN(C2CCCCC2)C(=O)N1` (centres undefined), with “inactive”; and `CC(C)c1ccc([S+](=O)([O-])N2CCN(c3cccc(CN(C)[S+](C)(=O)[O-])c3F)CC2)cc1`, with 35.5 µM (active).
Then `Cc1cccc(-c2cccc(CN3CCC(NC(=O)Cc4ccc(F)cc4)CC3)c2)c1`, with 28.2 µM (active); and `COc1ccc(-c2ccc3c(c2)C(=O)N2CCN(C(=O)CC(C)(C)C)C[C@@H]2C(=O)N3)c(OC)c1`, with “inactive”; and `COCC(=O)NC[C@@H]1C=C(C)[C@H](CC(=O)Nc2ccccn2)C[C@H]1C(C)C`, with “inactive”.
Under `CCN1C(=O)COC[C@@H]1C(O)c1ccc(NC(=O)Cc2ccc(OC)cc2)cc1` (some centres undefined) stands “inactive”.
As to `Cc1ccc(C2Cn3nnc(C(=O)N4CCC(C(=O)NCc5cccnc5)CC4)c3CO2)cc1` (centres undefined), the Potency entry was “inactive”.
Regarding `COc1cccc(-c2cccc(C(=O)N3CCCC3C(=O)NCC3CC3)c2)c1` (centres undefined), the Potency result was “inactive”.
Under `CN1CCN([C@H]2CCN(C(=O)Cc3cccc(O)c3)C[C@H]2CCCO)CC1` stands “inactive”; under `COc1cccc(C(=O)Nc2ccc3c(c2)CN(Cc2ccc(OC)cc2OC)C(=O)CO3)c1`, “inactive”.
With `O=C(NC1CC1)C1CCCN(c2nc3ncccc3o2)C1` (centres undefined), the Potency result was “inactive”.
Under `N#Cc1ccc(CN2CCc3nc(C(=O)N4CCOCC4)oc3CC2)cc1` stands “inactive”.
